Laboratory results taken from PubChem BioAssay (NCATS).
Inconclusive results are not listed. Unmarked numbers belong to inactive results. Active and inactive are the calls of the source. The call rests on the fitted dose curve; in most records, active means well fitted inhibition curve with a large enough effect; inconclusive means small, poorly fitted or top-dose-only effect; inactive means flat fitted curve, though single readings scatter.

These compounds were tested on Zika virus NS2B-NS3 protease (assay: Primary screen GU AMC qHTS for Zika virus inhibitors (AID 1347154; further: nearly all actives have a fitted effect of over 70% in size;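 on activity change, negative = inhibition: 0% = no-inhibitor control and -100% = no-enzyme control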)). Settings: Zika NS2B-NS3 unlinked protease, AMC fluorogenic substrate; series mostly up to 54.1 µM; activity change, negative = inhibition: at the top concentration.
How it was run: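 Unlinked Zika NS2B hydrophilic domain–NS3 protease complex at 25 nM in 10 mM Tris-HCl pH 8.0, 0.01% Tween 20, with an AMC peptide substrate. Fluorescence change (340/450 nm) over 15 min at room temperature, normalized to controls, fitted to 4-parameter Hill.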
Potency means the concentration at half of the fitted maximal effect.

| Compound | activity change, negative = inhibition | Potency |
| --- | --- | --- |
| Cc1nc([N+](=O)[O-])cn1-c1ccc([N+](=O)[O-])cc1 | 2.55% |  |
| CC(=O)OC/C=C(C)/C=C/C=C(C)/C=C/C1=C(C)CCCC1(C)C |  | inactive |
| O=C(c1cc(O)c(O)c(O)c1)c1ccc(O)c(O)c1O |  | 0.891 µM (active) |
| CCOc1ccc(NS(=O)(=O)c2ccc(N)cc2)nn1 | 0.388% |  |
| C[C@@H]1CCC[C@H](C)N1CCCC(O)(c1ccccc1)c1ccccn1 (stereo partly drawn) | -4.66% |  |
| CCCCC(O)/C=C(C)/C=C/C=C/C(=O)N1CCCC1=O (stereo not drawn) | -5.24% |  |
| CCOC(=O)CN1CCCC1=O | -3.73% |  |
| NC(=O)COCCN1CCN(C(c2ccccc2)c2ccc(Cl)cc2)CC1 (stereo not drawn) | -0.415% |  |
| Nc1nnnn1-c1ccccc1 | 0.823% |  |
| COCCOCC(OC)OC | -6.39% |  |
| O=C(c1ccco1)N1CCNCC1 | 0.975% |  |
| Cc1sccc1Br | -0.159% |  |
| Cc1cccc(OCC(O)CNC(C)(C)C)c1C (stereo not drawn) | -1.44% |  |
| CC(=O)N(CC(O)CO)c1c(I)c(C(=O)NCCO)c(I)c(C(=O)NCC(O)CO)c1I (stereo not drawn) | -2.46% |  |
| CO/N=C(\C(=O)O)c1csc(NC(=O)CCl)n1 | 5.28% |  |
| OC1(c2ccccc2)CCNCC1 | 1.76% |  |
| CCCC(=O)c1cc(O)c(O)cc1O |  | 5.62 µM (active) |
| C[C@@H]1C[C@H]2[C@@H]3CCC4=CC(=O)C=C[C@]4(C)[C@@]3(F)[C@@H](O)C[C@]2(C)[C@@]1(O)C(=O)COC(=O)c1ccncc1 | 1.11% |  |
| NC(=O)NC1N=C([O][Al])NC1=O (stereo not drawn) | 0.538% |  |

| Compound | activity change, negative = inhibition | Potency |
| --- | --- | --- |
| O=C(O)c1ccccc1Nc1cc(Cl)ccc1C(=O)O | -8.54% [at 25.8 µM] |  |
| Cn1cc(S(C)=O)c(=O)c2ccc(F)cc21 (stereo not drawn) | -7.17% |  |
| C1=CC2C3C=CC(C3)C2C1 (stereo not drawn) | 0.367% [at 104 µM] |  |
| C/C(=C1\CCOC(=O)S1)N(C=O)Cc1cnc(C)nc1N | 2.39% |  |
| O=C(O)[C@H](O)[C@@H](O)[C@H](O[C@@H]1O[C@H](CO)[C@H](O)[C@H](O)[C@H]1O)[C@H](O)CO | -2.59% |  |
| CC(COc1ccccc1)NN (stereo not drawn) | 1.79% |  |
| Cc1cc(O)c(C)c(C)c1O | -0.406% |  |
| CNC[C@H](O)[C@@H](O)[C@H](O)[C@H](O)CO | -3.82% |  |
| Cc1cccc(C)c1NC(=O)c1ccc(N)cc1 | 0.553% |  |
| O=C1Nc2ccccc2C1(c1ccc(O)cc1)c1ccc(O)cc1 | -4.11% |  |
| CC(=O)OCC(=O)[C@@]1(O)[C@H](OC(C)=O)C[C@H]2[C@@H]3CCC4=CC(=O)C=C[C@]4(C)[C@@]3(F)[C@@H](O)C[C@@]21C | -3.83% |  |
| OCCCc1ccccc1 | -0.564% |  |
| Nc1ccc(O)cc1 | -3.26% |  |
| O=C1NC(c2ccccc2)(c2ccccc2)C(=O)N1COP(=O)(O)O | 5.32% |  |
| Cc1nc(N)nc(N)c1-c1ccc(Cl)c(Cl)c1 | 0.381% |  |
| O=C(OCC(O)CO)c1ccccc1Nc1ccnc2c(C(F)(F)F)cccc12 (stereo not drawn) | -9.45% |  |
| COc1ccc2c(c1)CCCC2=O | 1.47% |  |
| CCCCC(CC)CNC(=O)CC(C)OC(=O)CCC(=O)O (stereo not drawn) | -1.51% |  |
| Cc1c(C)c2c(c(C)c1OC(=O)CCC(=O)OCCO)CC[C@@](C)(CCC[C@H](C)CCC[C@H](C)CCCC(C)C)O2 | 3.43% |  |
